Data reported in the supplement of paper PMC10811239.

The molecules below were run on LEGO organoid PTN (PTEN-/-; TP53-/-; NF1-/-) (assay: bioluminescence (viable cell) signal fold change after vs before treatment, normalised to DMSO (ratio); higher = more tumour cell growth / less inhibition). Conditions: 10 µM; treatment time 6 days.
Description: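 Luc2-labelled iPSC-derived glioblastoma-like organoids (LEGOs, genotypes PT = PTEN-/-;TP53-/-, PTCC = plus CDKN2A/B-/-, PTN = plus NF1-/-) were treated with 10 uM drug for 6 days (applied every other day) at 37 C. Bioluminescence imaging was done before treatment and 2 days after the last dose. BLI signals were normalised to the DMSO control on the same day and then to the pre-treatment signal (N=3).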
In the case of `CCC1(c2ccc(N)cc2)CCC(=O)NC1=O` (configuration not stated) [Aminoglutethimide], the bioluminescence is reported as 1.07. Molecule `CN[C@@H]1C[C@H]2O[C@@](C)([C@@H]1OC)n1c3ccccc3c3c4c(c5c6ccccc6n2c5c31)C(=O)NC4` [Staurosporine] has a bioluminescence of 0. With `CCOC(=O)c1cncn1[C@H](C)c1ccccc1` [Etomidate] the bioluminescence was 2.17. Molecule `COc1ccc(C(CN(C)C)C2(O)CCCCC2)cc1.Cl` (configuration not stated) [Venlafaxine hydrochloride] has a bioluminescence of 1.33. Molecule `NCC(CC(=O)O)c1ccc(Cl)cc1` (configuration not stated) [Baclofen] has a bioluminescence of 1.95. Work on `O=C(O)CCCc1ccc(N(CCCl)CCCl)cc1` [Chloroambucil] yielded a bioluminescence of 1.36. Molecule `Cl.Cn1c(CCCC(=O)O)nc2cc(N(CCCl)CCCl)ccc21` [Bendamustine hydrochloride] has a bioluminescence of 1.14. `CN(C)C(=O)Oc1ccc[n+](C)c1.[Br-]` [Mestinon] showed a bioluminescence of 0.642. With `CCN(C)C(=O)Oc1cccc([C@H](C)N(C)C)c1` [Rivastigmine] the bioluminescence was 1.18. Work on `CCN(C)C(=O)Oc1cccc([C@H](C)N(C)C)c1.O=C(O)[C@H](O)[C@@H](O)C(=O)O` [Rivastigmine tartrate] yielded a bioluminescence of 1.33. With `Cc1cccc([C@H](C)c2cnc[nH]2)c1C.Cl` [Dexmedetomidine HCl] the bioluminescence was 0.581. For `CC(C)c1cccc(C(C)C)c1O` [Propofol], the bioluminescence was 1.2. Molecule `COc1cc2c(cc1OC)[C@@H]1CC(=O)[C@@H](CC(C)C)CN1CC2.COc1cc2c(cc1OC)[C@H]1CC(=O)[C@H](CC(C)C)CN1CC2` [Tetrabenazine] has a bioluminescence of 0.557. In the case of `Cc1n[nH]cc1-c1cc2[nH]c([C@@H]3CC4CCN3CC4)nc(=O)c2s1` [Simurosertib], the bioluminescence is reported as 1.05. For `CC[C@@H](C(N)=O)N1CCCC1=O` [Levetiracetam], the bioluminescence was 0.81. `NCC1(CC(=O)O)CCCCC1` [Gabapentin] was tested, and the bioluminescence was 0.585. Work on `CC(C)C[C@H]1C(=O)N2CCC[C@H]2[C@]2(O)O[C@](NC(=O)[C@@H]3C[C@@H]4c5cccc6[nH]cc(c56)C[C@H]4N(C)C3)(C(C)C)C(=O)N12.CC(C)[C@@]1(NC(=O)[C@@H]2C[C@@H]3c4cccc5[nH]cc(c45)C[C@H]3N(C)C2)O[C@@]2(O)[C@@H]3CCCN3C(=O)[C@H](Cc3ccccc3)N2C1=O.CC(C)[C@H]1C(=O)N2CCC[C@H]2[C@]2(O)O[C@](NC(=O)[C@@H]3C[C@@H]4c5cccc6[nH]cc(c56)C[C@H]4N(C)C3)(C(C)C)C(=O)N12.CCC(C)[C@H]1C(=O)N2CCC[C@H]2[C@]2(O)O[C@](NC(=O)[C@@H]3C[C@@H]4c5cccc6[nH]cc(c56)C[C@H]4N(C)C3)(C(C)C)C(=O)N12.CS(=O)(=O)O` [Dihydroergotoxine mesylate] yielded a bioluminescence of 1.88.
